Screens from PubChem.
Hits are enriched below; roughly 3.5% of the tested compounds scored in any of these assays.
M1 PAM – human M1 muscarinic receptor positive allosteric modulators, primary screen, CHO-K1 cells, Fluo-8 calcium fluorescence, 1536-well; CHO-K1 hM1, ACh EC20; 0% = ACh EC20, 100% = maximal ACh; Muscarinic acetylcholine receptor M1 (Homo sapiens), P11229; activation, % at 3 µM; hit rate 0.088% among 360,000; in the data active = activation above about 19%, passing the limit was not always enough
CHRM1 agonist – human M1 muscarinic receptor agonists, primary screen, Fluo-8 calcium fluorescence, CHO-K1 cells, HTS; Muscarinic acetylcholine receptor M1 (Homo sapiens), P11229; CHO-K1 hM1, agonist mode; 0% DMSO, 100% acetylcholine EC100; activation, % at 3 µM; hit rate 0.33% among 360,000; AID 588814, 2011;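 active = activation above the run's mean compound activation plus 3 SD, cut at about 16% in these data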;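 also: peak over basal fluorescence ratio within a 140 s kinetic read after compound addition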
ATG4B inh – ATG4B protease inhibitors, primary screen, biochemical, fluorescence, uHTS; Cysteine protease ATG4B (Homo sapiens), Q9Y4P1; hit rate 0.51% among 340,000; inhibition, % at 8.33 µM; ATG4B cleavage of LC3-PLA2, NBD-HPC fluorescence, 1 h; AID 504462, 2011; in the data active = inhibition above about 40%
Target sequence (Q9Y4P1 whole entry, looked up): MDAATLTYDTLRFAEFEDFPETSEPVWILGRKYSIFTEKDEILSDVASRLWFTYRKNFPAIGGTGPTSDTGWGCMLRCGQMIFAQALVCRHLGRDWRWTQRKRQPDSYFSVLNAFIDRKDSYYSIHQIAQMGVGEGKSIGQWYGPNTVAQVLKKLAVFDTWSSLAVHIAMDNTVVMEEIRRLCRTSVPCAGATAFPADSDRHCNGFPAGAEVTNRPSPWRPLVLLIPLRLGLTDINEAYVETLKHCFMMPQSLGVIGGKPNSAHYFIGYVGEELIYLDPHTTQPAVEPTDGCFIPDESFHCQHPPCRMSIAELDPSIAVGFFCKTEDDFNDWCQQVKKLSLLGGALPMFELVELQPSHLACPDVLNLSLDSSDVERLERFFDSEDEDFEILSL
Myeloid diff 2 – induction of myeloid progenitor differentiation, primary screen, cell-based, flow cytometry, MLPCN library. ER-HoxA9 myeloid progenitors, lysozyme-GFP differentiation. calls only at 10 µM. hit rate 1% among 360,000. AID 624256, 2012;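 active = normalized GFP-positive differentiation at or above the plate's own cutoff, the solvent-only control mean plus 3 SD; inconclusive = no clear call, values can overlap the other calls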;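 also: cells exposed to compound for four days before flow analysis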
CHRM1 antagonist – human M1 muscarinic receptor antagonists, primary screen, CHO-K1 cells, Fluo-8 calcium fluorescence, 1536-well. Muscarinic acetylcholine receptor M1 (Homo sapiens), P11229. CHO-K1 hM1, ACh EC80 antagonist. hit rate 1.3% among 360,000. inhibition, % at 3 µM;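 active = percent inhibition above its own plate's cutoff, namely the mean of that plate's compound wells plus 3 SD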;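 also: peak over basal fluorescence ratio during 140 s after agonist addition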
SKN-1 block – suppressors of acrylamide-induced Pgst-4::GFP reporter in worms, primary screen, SKN-1 inhibitor project, whole organism, uHTS, GFP/RFP fluorescence ratio, strain VP596; C. elegans VP596 Pgst-4::GFP/RFP ratio, 24 h; inhibition, % at 21.8 µM; hit rate 0.49% among 360,000;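 active = interference check ratio from 0.5 to 1.5 plus GFP to RFP signal ratio inhibition reaching or exceeding a fixed threshold, cut at about 30% in these data, passing the limit was not always enough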
Numbers stand for hits; – = inactive; ? = inconclusive; · = not tested or not shown; + = active, no number.

SMILES	M1 PAM	CHRM1 agonist	ATG4B inh	Myeloid diff 2	CHRM1 antagonist	SKN-1 block
CCN(CC)S(=O)(=O)c1cccc(NC2=NCCCCC2)c1	–	–	–	–	27	–
CCN(CC(=O)Nc1ccccc1OC)C(=O)c1ccc(NC(=O)c2cccs2)cc1	–	–	–	?	–	–
O=C(c1cccc(Br)c1)c1nc2ccccc2[nH]c1=O	–	–	·	–	–	–
Cc1ccccc1NC(=O)CN1C(=O)S/C(=C\c2cccn2-c2cccc(C(=O)O)c2)C1=O	–	–	–	–	–	–
CCOc1ccc2[nH]c(=O)c(C(c3nnnn3C3CCCCC3)N3CCN(CC)CC3)cc2c1 (stereo not drawn)	–	–	–	–	22	–
Cc1ccc(S(=O)(=O)N2C[C@H]3n4c(=O)ccc(=O)n4C[C@H](OC(=O)NC4CC4)[C@@]3(O)C2)cc1	–	–	·	+	–	–
O=C(O)CC1(CC(=O)Nc2ccc3sccc3c2)CCCCC1	–	–	–	–	–	–
Cc1ccc2nc3c(cc(C(N)=S)c(=N)n3CCCOC(C)C)c(=O)n2c1	–	–	–	+	–	–
Cc1cccc(N)c1-c1c(C)cccc1N	–	–	–	–	–	–
Cc1cc(C)c2[nH]c(C)c(CN3CCCCCC3)c(=O)c2c1	–	–	–	+	–	–
CCN1CCC2(CC1)N=C(c1ccc(F)cc1)C(=S)N2C(=O)c1ccc(C(C)(C)C)cc1	–	–	–	–	100.5	–
N#CCCn1c(-c2nonc2NC(=O)c2ccccc2Cl)nc2ccccc21	–	–	–	–	–	–
C(=Cc1c[nH]c2ccccc12)c1ccc2ccccc2n1	–	–	–	+	–	–
Cc1c(C(=O)Nc2nccs2)oc2c(Cl)cccc12	–	–	–	–	–	–
CCNC(=O)C1(C)CCCN(C(=O)c2csc3ccccc23)C1 (stereo not drawn)	–	–	·	–	–	–
COc1ccccc1CN(Cc1nc2ccccc2c(=O)[nH]1)S(=O)(=O)c1ccc2ccccc2c1	–	–	–	–	43	–
COc1cccc(N2CCN(C(C)C(=O)NC34CC5CC(CC(C5)C3)C4)CC2)c1 (stereo not drawn)	–	–	–	+	–	–
CN(C)CCCN(C(=O)c1cccs1)c1nc(-c2ccccc2)cs1	–	19	–	+	41	–
CC(=O)NC(=S)Nc1ccc(NC(=S)NC(=O)/C=C/c2ccco2)cc1	–	25.1	–	–	–	–
Cc1ccc(NC(=O)c2cccc(C(=O)Nc3ccc(C)cc3C(=O)O)c2)c(C(=O)O)c1	–	–	–	–	–	–
CCCOC(=O)C1=C(C)NC2=C(C(=O)CCC2)C1c1ccc(N(C)C)cc1 (stereo not drawn)	–	–	–	–	25.9	–
CC(=O)c1c(C)oc2ccc(NS(=O)(=O)c3ccc(F)cc3C)cc12	–	–	–	–	28	–
COc1ccccc1CNc1cc(CSc2ccc(Cl)cc2)nc(C)n1	–	–	–	–	–	–
CC(C)c1ccccc1OCCCCCN1CCOCC1	–	–	–	–	62	–
CCOC(=O)[C@]12CCCC=C1N(Cc1ccccc1)C(=O)[C@H](CC(=O)N1CCN(C(=O)c3ccco3)CC1)C2	·	·	·	–	·	–
SMILES	M1 PAM	CHRM1 agonist	ATG4B inh	Myeloid diff 2	CHRM1 antagonist	SKN-1 block
S=C1CSc2ccccc2N1	–	–	–	–	–	–
O=C(NC(Cc1cn(Cc2ccccc2)cn1)C(=O)O)OCC1c2ccccc2-c2ccccc21 (stereo not drawn)	–	–	·	–	–	–
CCOC(=O)CN1CC23C=CC(O2)C(C(=O)NCc2cccs2)C3C1=O (stereo not drawn)	–	–	–	–	–	37
O=C(COC(=O)c1n[nH]c(=O)c2ccccc12)Nc1cccc(S(=O)(=O)N2CCOCC2)c1	–	–	–	–	–	–
O=C(CCCN1CCC(C(=O)c2ccc(F)cc2)CC1)c1ccc(F)cc1	–	–	–	–	89	–
Cc1ccc(Cl)cc1N1CCN(c2cccc[n+]2C)CC1	–	–	–	?	47.9	–
CCCCCCn1cc(C(=O)O)c(=O)c2ccccc21	–	32	–	–	–	–
O=C(N/N=C/c1ccccc1C(=O)O)c1ccc(COc2cccc3cccnc23)cc1	–	–	–	+	–	–
CC(C)CC(=O)Nc1cc2c3c(c1)CCN3C(=O)CC2	–	–	–	+	–	–
O=C(C[n+]1ccccc1)N/N=C/c1cc(Br)ccc1O	–	–	–	–	–	–
O=C(OCCCN1CCCC1)C1(c2ccccc2)CCCC1	–	–	–	–	96	–
COc1cccc(NC(=O)c2ccc(S(=O)(=O)N3CCCC3)cc2)c1	–	–	–	–	–	–
COc1cccc2sc(NNC(=O)C3=COCCO3)nc12	–	–	–	+	–	–
COc1ccc(-c2nn(-c3ccccc3)cc2C(=O)NC(=S)Nc2cc(Cl)ccc2Cl)cc1	26	–	–	–	–	–
N#Cc1ccc(-c2ccco2)nc1SCC(=O)c1ccc(Cl)cc1	–	–	–	+	–	–
COc1ccc(C(=O)Nc2ccccc2C(=O)NCCN2CCOCC2)cc1OC	–	–	–	+	–	–
COC(=O)c1ccc(C(C(=O)NCc2ccccc2)N(Cc2cccs2)C(=O)c2cnccn2)cc1 (stereo not drawn)	–	–	–	–	21	–
CCc1ccc2nc(SCC(=O)Nc3ccccc3N3CCOCC3)c(C#N)cc2c1	–	–	–	+	–	–
COc1ccc(-c2ccc(SCC(=O)Nc3nccs3)nn2)cc1OC	–	–	–	–	34.9	–
C[C@@H]1CN([C@H](C)CO)C(=O)c2cc(NC(=O)Nc3ccc4c(c3)OCO4)ccc2O[C@H]1CN(C)Cc1ccncc1	–	–	–	–	–	–
O=C(Nc1ncn[nH]1)c1cc(S(=O)(=O)Nc2cccc(C(F)(F)F)c2)ccc1Cl	–	–	–	·	–	–
O=C(O)c1ccccc1C(=O)c1ccc(N2CCCC2)c([N+](=O)[O-])c1	–	–	–	–	–	–
